According to PubChem BioAssay AID1259343 (VanderVen Lab, College of Veterinary Medicine, Cornell …, 2017):
Among all 6,200 compounds or so, about 2,900 (47%) were called active. The set was probably picked from earlier hits. The list shows a part of the results. Unmarked numbers belong to inactive results. Rule as the data show it: active = inhibition above about 50%; inactive = the rest.

Assay: Mycobacterium tuberculosis growth inhibition, primary screen (AID 1259343)
Conditions: inhibition: at 10 µM, hits give high values; outcome: 10 uM

SMILES | inhibition
CN(Cc1ccco1)C(=O)c1cnc(-c2ccc3c(c2)OCO3)nc1Nc1ccccc1 | 47.5%
CN[C@H](CC(C)C)C(=O)N[C@H]1C(=O)N[C@@H](CC(N)=O)C(=O)N[C@H]2C(=O)N[C@H]3C(=O)N[C@H](C(=O)N[C@H](C(=O)O)c4cc(O)cc(O)c4-c4cc3ccc4O)[C@H](O)c3ccc(c(Cl)c3)Oc3cc2cc(c3O[C@@H]2O[C@H](CO)[C@@H](O)[C@H](O)[C@H]2O[C@H]2C[C@](C)(N)[C@H](O)[C@H](C)O2)Oc2ccc(cc2Cl)[C@H]1O | 49.3%
O=C(C1=C2SC=C(c3ccc(Br)cc3)N2CC1)c1ccc2c(c1)OCO2 | -40.9%
Cn1c(Cc2ccccc2)nn(CN2CCC3(CC2)OCCO3)c1=S | 8.21%
COc1cc(NC(=O)c2ccc(CN3CC=CC3)cc2)cc(OC)c1 | 36.1%
CC(C)=CCCC(C)CCNCCc1ccco1 (configuration not stated) | -15%
CC(C)(C)C(=O)Nc1nc(-c2cccc(Br)c2)cs1 | 57.1% (active)
Cc1cc(NC(=O)c2cccn(Cc3ccc(Cl)cc3)c2=O)c2ccccc2n1 | 20.7%
Cc1ccc(SCCC(=O)Nc2nnc(-c3cc(C)ccc3C)o2)cc1 | 74.8% (active)
CC(NC(=O)C=Cc1cccs1)C1CC2CCC1C2 (configuration not stated) | 36.7%
Cc1ccc(C2=NN(C(=O)CN3CCc4ccccc4C3)C(c3ccccc3C)C2)c(C)c1 (configuration not stated) | 40.4%
CC1CCCC(C)C1NC(=O)Nc1nncc(-c2ccccc2)n1 (configuration not stated) | 21.4%
O=C(CC1CCCC1)N1CC=C(c2ccc(O)cc2)CC1 | 41%
C=C(C)CNC(=S)NN=CC1=CCC2CC1C2(C)C (configuration not stated) | 23%
Cc1cccn2c(=O)nc(SC/C=C/c3ccccc3)nc12 | 7.88%
Nc1nnc(Sc2ncc([N+](=O)[O-])s2)s1 | 102% (active)
O=C(Nc1ncc(-c2ccccc2)s1)C1CSCCS1 (configuration not stated) | 95.8% (active)
Clc1cccc(Nc2nc3nonc3n3nnnc23)c1 | 54.3% (active)
CCOc1ccc(Nc2nc(-c3c(C)nc4ccccn34)cs2)cc1 | 61.2% (active)
Cc1cc(Br)ccc1NC(=O)c1ccc([N+](=O)[O-])o1 | 38.1%
Cc1cc(=O)[nH]c(-n2nc(-c3cccs3)cc2NC(=O)c2ccccc2C)n1 | 98.2% (active)
COc1ccc(/C=C/CN2CCN(c3cc(-n4cccn4)ncn3)CC2)cc1 | 89.8% (active)
COCc1nnc(NS(=O)(=O)c2ccc(Br)cc2)s1 | inactive
COc1ccc2c(c1)OCC(C(=O)C(C#N)c1nc3ccccc3o1)C2 (configuration not stated) | 99.3% (active)
Cc1cc(=O)[nH]c(-n2nc(C)cc2NC(=O)c2cc(C)oc2C)n1 | 90.8% (active)
CCC1CCCCN1S(=O)(=O)c1ccc(C(=O)Nc2nnc(CSC)o2)cc1 (configuration not stated) | 99.6% (active)
CC(C)Cc1nc(CS(=O)(=O)C/C=C/c2ccccc2)no1 | 43.6%
